High-throughput results from PubChem BioAssay.
Anthrax LF prot = inhibitors of Bacillus anthracis lethal factor protease | P15917 | multiplex microsphere protease cleavage assay, LF | inhibition, % at 10 µM | 0.12% of 360,000 active | AID 588501; also: plate controls were buffer without enzyme for full effect and enzyme alone for no effect
BoNT-A LC inh2 = inhibitors of Botulinum neurotoxin A light chain protease; multiplex microsphere protease substrate cleavage, flow cytometry; inhibition, % at 10 µM; 0.17% of 360,000 active; AID 588499; also: plate controls were buffer without enzyme for full effect and enzyme alone for no effect
DUSP3 inh = blocks human VHR1 dual specificity phosphatase; inhibition, % at 13.3 µM; P51452; AID 1654; 0.52% of 290,000 active; recombinant VHR phosphatase, pNPP absorbance; in the data active = inhibition above about 50%
Target sequence (P51452 whole entry, looked up): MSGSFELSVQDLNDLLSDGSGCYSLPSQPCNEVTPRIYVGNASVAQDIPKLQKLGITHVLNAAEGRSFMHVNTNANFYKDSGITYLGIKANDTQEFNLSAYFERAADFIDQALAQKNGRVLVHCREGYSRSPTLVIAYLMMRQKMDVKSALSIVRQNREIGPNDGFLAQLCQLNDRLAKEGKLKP
Autofluor counter = flagged as autofluorescent in microsphere protease counterscreen | compound autofluorescence counterscreen, microsphere flow cytometry; hits give high values | fluorescence intensity (concentration not given with the values) | 3.1% of 360,000 active | AID 624483; in the data active = fluorescence intensity above about 16000; inconclusive = no clear call, values can overlap the other calls
BoNT F protease = blocks Botulinum neurotoxin F light chain protease; AID 588497; Multiplex microsphere protease cleavage assay, flow cytometry; inhibition, % at 10 µM; 0.22% of 360,000 active; in the data active = inhibition above about 35%, passing the limit was not always enough; inconclusive = no clear call, values can overlap the other calls; also: plate controls were buffer without enzyme for full effect and enzyme alone for no effect
MazF activator = MazEF (E. coli) toxin RNase activation. P0AE70. FAM/BHQ RNA-DNA oligo cleavage fluorescence, 5 h. activation, % at 20 µM. 0.32% of 350,000 active. AID 504720; in the data active = activation above about 50%
Target sequence (P0AE70 whole entry, looked up): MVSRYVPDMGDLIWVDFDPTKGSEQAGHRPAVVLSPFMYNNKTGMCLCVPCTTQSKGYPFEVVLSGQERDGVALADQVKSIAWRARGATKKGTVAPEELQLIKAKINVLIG
Active calls of the source: *; u = inconclusive; x = no result shown. In the library only some 4% were active in any assay of this set; here they are far more common. Rule as the data show it, unless noted: active = inhibition above about 30%; inconclusive = no clear call, values can overlap the other calls; inactive = below that.

SMILES	Anthrax LF prot	BoNT-A LC inh2	DUSP3 inh	Autofluor counter	BoNT F protease	MazF activator
COc1cc(C(=O)NNC(=O)c2cc(S(=O)(=O)N(C)C)ccc2N2CCCC2)cc(OC)c1OC	-12.0	0.0	x	3019	-13.9	-1.1
CCN(CC)CCCOC(=O)C(OC(C)C)(c1ccccc1)c1ccccc1	-22.3	36.4*	-5.3	u	43.4*	13.4
C=CCSc1nc(O)c(CC)c(=O)n1C(C)CC (stereo not drawn)	-4.5	u	-0.8	24804*	-6.4	-9.4
O=C(NCC1CCCO1)C(c1ccco1)N(Cc1ccc(F)cc1)C(=O)CN1C(=O)c2ccccc2S1(=O)=O (stereo not drawn)	-3.9	0.0	58.5*	5136	6.6	-15.1
CCCNC(=O)c1c[nH]c2ccc(S(=O)(=O)N(C)c3ccc(OCC)cc3)cc2c1=O	x	x	12.7	x	x	2.8
COc1ccc(F)cc1-c1cc(NC=O)c2ncc(-c3cccc(C(=O)N(C)C)c3)n2c1	-3.2	0.1	x	3219	-6.1	x
CCC(CC)C(=O)Nc1ccc(C)cc1O	-1.7	-2.2	15.8	3582	-6.8	7.0
CCOC(=O)N1CCN(C(=O)c2cc3sccc3n2C)CC1	-4.7	0.7	13.2	19772*	0.7	-6.9
COc1ccc2nc(NCCO)[nH]c2c1	-3.9	0.7	24.9	2282	10.8	5.3
CC(C)[N+]1=C2C=CC=CC=C2SC12C([N+](=O)[O-])=CC(=[N+]([O-])[O-])C=C2[N+](=O)[O-] (stereo not drawn)	-11.6	40.9*	-3.2	2794	u	0.4
C=CCN(c1ccccc1C(=O)O)S(=O)(=O)c1ccc(NC(=O)OC)cc1	-0.2	-1.1	12.7	4351	-4.0	0.9
COc1cccc(C2=NOC(C(=O)N3CCOCC3)C2)c1 (stereo not drawn)	0.6	-1.7	14.0	8080	1.0	0.8
Nc1nnc(SCc2ccc(Cl)cc2)s1	-8.2	-0.2	-4.4	3251	-5.6	2.5
CCOc1cc(/C=C2\SC(=S)N(Nc3ccccc3)C2=O)ccc1O	42.1*	39.0*	16.5	3712	30.5	-22.0
CC(C)c1ccc2oc(-c3ccc(N)cc3)nc2c1	-1.6	-7.1	8.2	21916*	-8.4	3.6
Cc1ccc(C(C(=O)NC2CCCC2)N(C(=O)c2csnn2)C2CCCC2)o1 (stereo not drawn)	2.3	u	-6.1	21439*	3.7	-4.4
COC(=O)Cc1c(O)ccn(Cc2cccc3ccccc23)c1=O	-0.7	1.0	16.8	21316*	0.0	5.9
CC(NC(=O)NC12CC3CC(CC(C3)C1)C2)C1CCCO1 (stereo not drawn)	0.1	u	-13.2	21432*	5.7	10.9
Cn1c(=O)c2c(Nc3ccc(F)cc3)cc(=O)n(-c3ccccc3)c2n(C)c1=O	-1.5	0.3	16.3	6152	-2.6	-3.0
CCCCCCN1C=CC(=C/C=C(\C#N)C(=O)OCC)C=C1	0.0	-10.3	21.4	24837*	-16.4	-419.2
O=C(Cc1ccc(F)cc1)Nc1nccs1	15.4	1.4	16.5	2990	41.9*	8.8
COc1ccc(/C=C2/CCOC2=O)cc1	0.5	-0.1	-0.1	2686	-9.5	1.4
O=C(O)CSc1ncnc2sc3c(c12)CCCC3	0.2	0.5	16.5	4441	0.0	2.7
Cc1ccc(NC(=O)CSc2nnc(-c3ccncc3)n2N)cc1C	-0.5	-1.4	18.2	24163*	-4.5	5.3
C=C(C)c1cccc(C(C)(C)NC(=O)N2CCCC(C(N)=O)C2)c1 (stereo not drawn)	1.4	-0.1	9.9	4875	-14.6	3.9
SMILES	Anthrax LF prot	BoNT-A LC inh2	DUSP3 inh	Autofluor counter	BoNT F protease	MazF activator
CC(=O)Nc1ccc(S(=O)(=O)N[C@@H](C)C(=O)N2CCN(c3ccccn3)CC2)cc1	-0.8	-0.7	x	4136	-5.0	2.7
Cc1ccc(N2C(=O)NC(=O)C3(Cc4ccccc4N4CCN(c5ccccc5)CC43)C2=O)cc1 (stereo not drawn)	-9.8	5.9	27.9	19868*	8.9	-12.6
CCOC(=O)c1c(C)oc2c1c(C(c1ccccc1)N1CCOCC1)c(O)c1ccccc12 (stereo not drawn)	-4.8	u	21.8	19404*	6.0	-9.4
Clc1ccc2c(c1)nc1n2CCCC1	-8.2	-6.3	11.2	3585	13.9	3.3
CC(NC(=O)c1cc(-c2cccs2)on1)c1ccccc1 (stereo not drawn)	-11.5	u	-7.4	16362*	-2.0	6.2
O=C(CSc1nnc(-c2cccnc2)n1C1CCCCC1)NC1CCCC1	-4.5	-0.6	8.8	11390	-8.1	-17.0
CCCCn1c(SCC(=O)Nc2cc(C)[nH]n2)nc2ccsc2c1=O	-2.9	4.8	29.1	18853*	1.8	0.8
